RE007 growth inh: qHTS Assay for Inhibitors of the HIV-1 protein Vpr; S. pombe RE007 Vpr strain, BacTiter-Glo ATP luminescence, 24 h; Potency, µM (titrated, usually from 92.2 µM), for inactives: at the top dose activity change, negative = less growth, usual class: inhibitors; hit rate 0.21% among 360,000; active = well fitted falling curve with a large enough effect; inconclusive = small, poorly fitted or top-dose-only effect; inactive = no such curve, though single readings can be large or run the other way; note: potency is the fitted concentration of half-maximal effect; % is set by controls: 0 for no effect and ±100 for the full control effect; nearly all actives have a fitted effect of over 50% in size
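Fission yeast RE007 carrying one integrated HIV-1 vpr copy, seeded at OD 0.01 in PMG+AL medium with 23 nL pinned compound. Grown 24 h at 30 degrees; viability read by BacTiter-Glo luminescence after 5 min.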
AmpC no deterg: qHTS Inhibitors of AmpC Beta-Lactamase (assay without detergent). hit rate 0.52% among 330,000. P00811. Potency, µM (series often up to 57.1 µM), without a hit: at the top dose activity change, negative = inhibition, most hits filed as inhibitors. AmpC nitrocefin hydrolysis, absorbance 480 nm, 0.0001% Triton;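 note: potency is the fitted concentration of half-maximal effect; plate controls were no compound for no effect and no enzyme for full effect; nearly all actives have a fitted effect of over 20% in size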
Target sequence (P00811 whole entry, looked up): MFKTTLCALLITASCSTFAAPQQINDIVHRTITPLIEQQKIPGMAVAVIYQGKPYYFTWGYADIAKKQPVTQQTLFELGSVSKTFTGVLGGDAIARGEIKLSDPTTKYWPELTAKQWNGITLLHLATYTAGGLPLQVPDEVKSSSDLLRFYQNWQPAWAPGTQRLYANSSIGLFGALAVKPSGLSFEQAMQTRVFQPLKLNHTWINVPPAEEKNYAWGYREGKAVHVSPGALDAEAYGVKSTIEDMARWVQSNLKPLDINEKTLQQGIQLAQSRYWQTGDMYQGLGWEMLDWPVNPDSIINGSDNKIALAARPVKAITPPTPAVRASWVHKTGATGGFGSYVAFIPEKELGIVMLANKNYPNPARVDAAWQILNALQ
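20 mM phosphate pH 7.0 + 0.01% (detergent screen) or 0.0001% Triton X-100; 5.3 nM AmpC reagent; cpd preinc 15 min RT; nitrocefin (800 uM stock) to start; A480 q20 s × 4 min; Activity was normalised to no-enzyme and no-compound control wells.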
SARS PLpro yeast-1: qHTS of Yeast-based Assay for SARS-CoV PLP. hit rate 0.19% among 330,000. Potency, µM (titrated, usually from 32.9 µM), inactives show at the highest dose activity, positive = growth rescue, usual class: activators. S. cerevisiae expressing SARS-CoV PLpro, growth rescue; calls by dose curve; note: potency is the fitted concentration of half-maximal effect; 0% is about no effect; nearly all actives have a fitted effect of over 55% in size
Sm TGR block: qHTS Assay for the Inhibitors of Schistosoma Mansoni Peroxiredoxins. Schistosoma mansoni thioredoxin glutathione reductase (TGR), Q962Y6. purified TGR, DTNB reduction, TNB absorbance 405 nm. Potency, µM (titrated, usually from 114 µM), inactives show at the top dose activity change, negative = inhibition, hits mostly inhibitors. hit rate 3% among 360,000; note: potency is the fitted concentration of half-maximal effect; % is set by controls: 0 for no effect and ±100 for the full control effect; nearly all actives have a fitted effect of over 60% in size
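TGR 20 nM + NADPH 100 uM (dispensed conc.), cpd preinc 15 min RT; start with NADPH (500 uM addition) then DTNB (15 mM addition). Kinetic TNB absorbance, 405 nm filter. Four-parameter Hill fit across titration.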
AmpC inh detg: qHTS Inhibitors of AmpC Beta-Lactamase (assay with detergent). P00811. AmpC hydrolysis of nitrocefin, absorbance 480 nm, 0.01% Triton. Potency, µM (series often up to 114 µM), for inactives: at the highest dose activity change, negative = inhibition, actives largely listed as inhibitors. hit rate 0.041% among 370,000. AID 485294, 2010;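 note: potency is the fitted concentration of half-maximal effect; 0% = no-compound wells and -100% = no-enzyme wells; nearly all actives have a fitted effect of over 25% in size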
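20 mM phosphate pH 7.0 + 0.01% (detergent screen) or 0.0001% Triton X-100; 5.3 nM AmpC reagent; cpd preinc 15 min RT; nitrocefin (800 uM stock) to start; A480 q20 s × 4 min; Activity was normalised to no-enzyme and no-compound control wells.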
TbPYK inhibitor: qHTS of Trypanosoma Brucei Inhibitors | hit rate 0.12% among 410,000 | TbPYK enzyme, Kinase-Glo Plus ATP luminescence, 45 min | Potency, µM (top dose mostly 76.8 µM), for the others: top-dose activity, negative = inhibition, most hits filed as inhibitors | pyruvate kinase (Trypanosoma brucei), Q57TT1; note: potency is the fitted concentration of half-maximal effect; % is set by controls: 0 for no effect and ±100 for the full control effect; nearly all actives have a fitted effect of over 50% in size
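Luminescent Kinase-Glo Plus end-point after 45 min room-temperature reaction of T. brucei pyruvate kinase started with 130 uM ADP (final). Buffer TEA 50 mM pH 7.2 with KCl, MgCl2, BSA, Tween-20; titration-based qHTS with fitted concentration-effect curves.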
SARS PLpro yeast-2: qHTS of Yeast-based Assay for SARS-CoV PLP: Hit Validation. calls only. shares compounds with SARS PLpro yeast-1. yeast expressing SARS-CoV PLpro, growth phenotype rescue. hit rate 19% among 1,000; call rule not given here
An asterisk follows results filed as active. Sampled rows, rich in hits. Any-hit rate of the full collection: about 3.3%. Unless noted, calls come from the whole dose curve; as a rule, active = well fitted curve in the direction sought with a large enough effect; inconclusive = small, poorly fitted or top-dose-only effect, or another doubt; inactive = no such curve, though single readings can be large; an effect the other way counts as inactive or inconclusive.

`CCOC(=O)C1CCCN(C(=O)c2ccc(CNS(=O)(=O)c3ccc(C)cc3)cc2)C1` (stereo not drawn) gave RE007 growth inh 1%, AmpC no deterg 44%, SARS PLpro yeast-1 -2%, Sm TGR block 0%, AmpC inh detg 6% and TbPYK inhibitor -24%.
Screening Cc1cccc(C)c1NC(=O)CC1SC2=NCCN2C1=O (stereo not drawn) returned RE007 growth inh -4%, AmpC no deterg -21%, SARS PLpro yeast-1 inconclusive, Sm TGR block 25µM*, AmpC inh detg 1%, TbPYK inhibitor 0% and SARS PLpro yeast-2 inactive.
c1cc2c(cc1[C@H]1OC[C@H]3[C@@H]1CO[C@H]3c1ccc3c(c1)OCO3)OCO2 was read as RE007 growth inh -20%, AmpC no deterg -21%, SARS PLpro yeast-1 inconclusive, TbPYK inhibitor -2% and SARS PLpro yeast-2 inactive.
CC(C)NC(=S)N/N=C/c1ccc2c(c1)OCCO2 was read as RE007 growth inh -17%, AmpC no deterg -35%, SARS PLpro yeast-1 16µM*, Sm TGR block -26%, AmpC inh detg -7%, TbPYK inhibitor -10% and SARS PLpro yeast-2 active.
CCCCNC(=S)NC(=O)c1ccccc1Br was read as RE007 growth inh 0%, AmpC no deterg -20%, SARS PLpro yeast-1 11µM*, Sm TGR block -27%, AmpC inh detg -5%, TbPYK inhibitor -16% and SARS PLpro yeast-2 active.
Screening CCCCN(C(=O)CSc1nnc(-c2ccc(OC)cc2)n1CC)c1c(N)n(Cc2ccccc2)c(=O)[nH]c1=O returned RE007 growth inh 0%, AmpC no deterg 5%, SARS PLpro yeast-1 inconclusive, Sm TGR block 1%, AmpC inh detg -1%, TbPYK inhibitor 1% and SARS PLpro yeast-2 inactive.
COc1cc(/C=N/n2c(SC)nnc(C(C)(C)C)c2=O)ccc1O was read as RE007 growth inh 1%, AmpC no deterg -24%, SARS PLpro yeast-1 16µM*, Sm TGR block -25%, AmpC inh detg -13%, TbPYK inhibitor -6% and SARS PLpro yeast-2 inactive.
Screening CCCCOC(=O)Oc1ccc2c(=O)c(Oc3cc(C)cc(C)c3)coc2c1 returned RE007 growth inh 19%, AmpC no deterg -18%, SARS PLpro yeast-1 inconclusive, Sm TGR block inconclusive, AmpC inh detg inconclusive, TbPYK inhibitor -1% and SARS PLpro yeast-2 inactive.
For O=C(NCc1ccco1)c1ccc(Cl)c(S(=O)(=O)N2CCc3ccccc32)c1 the results were RE007 growth inh 2%, AmpC no deterg -11%, SARS PLpro yeast-1 inconclusive, Sm TGR block -1%, AmpC inh detg -14%, TbPYK inhibitor 3% and SARS PLpro yeast-2 inactive.
For COc1ccc(C2C(C#N)=C(N)Oc3c2oc(CO)cc3=O)cc1 (stereo not drawn) the results were RE007 growth inh 2%, AmpC no deterg 2%, SARS PLpro yeast-1 0%, Sm TGR block -4%, AmpC inh detg 0% and TbPYK inhibitor 0%.
Cc1cccc(N2CCN(C(=O)Cn3c(C)c4cnn(-c5ccccc5)c(=O)c4c3C)CC2)c1C was read as Sm TGR block 6%, AmpC inh detg 16% and TbPYK inhibitor -2%.
COc1ccc(-c2nc(SCC(=O)Nc3ccc4c(c3)OCO4)c(-c3ccccc3)[nH]2)cc1 was read as Sm TGR block -1%, AmpC inh detg 5% and TbPYK inhibitor -2%.
Screening Cc1ccc2[nH]c(=O)c(C3C(C#N)=C(N)Oc4c3ccc3cccnc43)cc2c1 (stereo not drawn) returned RE007 growth inh 10%, AmpC no deterg -19%, SARS PLpro yeast-1 13µM*, Sm TGR block 16µM*, AmpC inh detg 2%, TbPYK inhibitor 53% and SARS PLpro yeast-2 active.
`CC(C)(CNC(=O)c1sc2cc(F)ccc2c1Cl)N1CCOCC1` gave RE007 growth inh -10%, AmpC no deterg -13%, SARS PLpro yeast-1 inconclusive, Sm TGR block -12%, AmpC inh detg inconclusive, TbPYK inhibitor 1% and SARS PLpro yeast-2 inactive.
`Cc1cccc(C)c1NC(=S)NN1CCN(C)CC1` gave RE007 growth inh -4%, AmpC no deterg -18%, SARS PLpro yeast-1 inconclusive, Sm TGR block -6%, AmpC inh detg 0%, TbPYK inhibitor -2% and SARS PLpro yeast-2 active.
`COc1ccc(OCC(=O)Nn2c(-c3ccc(OC)cc3)nc3ccccc3c2=O)cc1` gave RE007 growth inh -1%, AmpC no deterg -43%, SARS PLpro yeast-1 inconclusive, Sm TGR block -8%, AmpC inh detg -1%, TbPYK inhibitor -10% and SARS PLpro yeast-2 active.
For COc1ccc(C(NC(C)=O)c2cc(Cl)c3cccnc3c2O)cc1 (stereo not drawn) the results were RE007 growth inh 16%, AmpC no deterg 3%, SARS PLpro yeast-1 10µM*, Sm TGR block -32%, AmpC inh detg inconclusive, TbPYK inhibitor -2% and SARS PLpro yeast-2 inactive.
Screening CN1C(=O)c2ccc(NC(=O)c3ccc(N4CCCCC4)c([N+](=O)[O-])c3)cc2C1=O returned RE007 growth inh 2%, AmpC no deterg -23%, SARS PLpro yeast-1 14µM*, Sm TGR block -1%, AmpC inh detg 2%, TbPYK inhibitor 7% and SARS PLpro yeast-2 inactive.
Cc1ccc(N(C)S(=O)(=O)c2nnc(NC(=O)c3ccco3)s2)cc1 was read as RE007 growth inh -12%, AmpC no deterg -32%, SARS PLpro yeast-1 1%, Sm TGR block inconclusive, AmpC inh detg -1% and TbPYK inhibitor -3%.
`O=C(CCCOc1ccc(Cl)cc1Cl)N/N=C/c1ccccc1O` gave RE007 growth inh 11%, AmpC no deterg -15%, SARS PLpro yeast-1 inconclusive, Sm TGR block -5%, AmpC inh detg -11%, TbPYK inhibitor 3% and SARS PLpro yeast-2 inactive.
Screening Cc1c(C(=O)N2CCN(S(=O)(=O)c3ccc(F)cc3)CC2)oc2ccccc12 returned RE007 growth inh 4%, AmpC no deterg -6%, SARS PLpro yeast-1 inconclusive, Sm TGR block 5%, AmpC inh detg -14%, TbPYK inhibitor -11% and SARS PLpro yeast-2 inactive.
`O=C(OCc1ccccc1)c1cccnc1` gave TbPYK inhibitor 4%.
`OCC[C@@H]1C[C@@H](O)[C@H](O)[C@]2(OCc3ccccc32)O1` gave RE007 growth inh -9%, AmpC no deterg -26%, SARS PLpro yeast-1 -9%, Sm TGR block -1%, AmpC inh detg -13% and TbPYK inhibitor -6%.
